Experimental data: PubChem BioAssay (NCATS)
Inconclusive results are not listed. Active and inactive are the calls of the source. The call rests on the fitted dose curve; in most records, active means well fitted curve in the direction sought with a large enough effect; inconclusive means small, poorly fitted or top-dose-only effect, or another doubt; inactive means no such curve, though single readings can be large; an effect the other way counts as inactive or inconclusive.

Assays:
[1] = qHTS of pediatric cancer cell lines to identify multiple opportunities for drug repurposing: Primary screen for DAOY cells (AID 1347090); further: nearly all actives have a fitted effect of over 55% in size; further: potency means the concentration at half of the fitted maximal effect
Outline: (§1)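 Cell viability, CellTiter-Glo luminescence; 500-1,000 cells/well, 8- or 11-point titration, 48 h compound exposure at 37 degrees C, 5% CO2. Controls: DMSO neutral, bortezomib 2.3 µM final as positive.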

[2] = qHTS of pediatric cancer cell lines to identify multiple opportunities for drug repurposing: Primary screen for NB-EBc1 cells (AID 1347095)
Outline: (§2)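 Plated cells (500-1,000 per well, growth media) were allowed to settle for 5 hours, treated with compound dilutions for 48 hours, then lysed with CellTiter-Glo for 15 min at room temperature before luminescence reading.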

[3] = qHTS of pediatric cancer cell lines to identify multiple opportunities for drug repurposing: Primary screen for U-2 OS cells (AID 1347096); further: nearly all actives have a fitted effect of over 50% in size; further: potency means the concentration at half of the fitted maximal effect
Outline: (§3)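 Cells (500-1,000/well) rested 5 h, then received compounds for 48 h; metabolically active cells were measured by CellTiter-Glo luminescence. Final concentrations spanned up to 46 µM (MIPE, 11-point) or 0.59 nM-46 µM (NPC, 8-point) in primary screens, 11-point in follow-ups.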

[4] = qHTS of pediatric cancer cell lines to identify multiple opportunities for drug repurposing: Primary screen for SK-N-SH cells (AID 1347098); further: nearly all actives have a fitted effect of over 65% in size; further: potency means the concentration at half of the fitted maximal effect
Outline: as §3

[5] = qHTS of pediatric cancer cell lines to identify multiple opportunities for drug repurposing: Primary screen for LAN-5 cells (AID 1347100); further: potency means the concentration at half of the fitted maximal effect
Outline: as §3

[6] = qHTS of pediatric cancer cell lines to identify multiple opportunities for drug repurposing: Primary screen for MG 63 (6-TG R) cells (AID 1347105); further: nearly all actives have a fitted effect of over 50% in size; further: potency means the concentration at half of the fitted maximal effect
Outline: as §2

[7] = qHTS of pediatric cancer cell lines to identify multiple opportunities for drug repurposing: Primary screen for control Hh wild type fibroblast cells (AID 1347106);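 further: series mostly up to about 46 µM; a drop in luminescence marks cytotoxicity and a rise apparent proliferation; nearly all actives have a fitted effect of over 55% in size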
Outline: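 Viability after 48 h compound treatment at 37C, 500-1,000 cells/well, read as ATP luminescence with CellTiter-Glo. Primary screens used 11-point (MIPE, 0.78 nM-46 µM) or 8-point (NPC, 0.59 nM-46 µM) final concentrations; follow-up screens used 11-point dilutions.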

[8] = qHTS of pediatric cancer cell lines to identify multiple opportunities for drug repurposing: Primary screen for Rh30 cells (AID 1347107); further: series mostly up to about 46 µM; nearly all actives have a fitted effect of over 75% in size
Outline: as §3

[9] = qHTS of pediatric cancer cell lines to identify multiple opportunities for drug repurposing: Primary screen for Rh41 cells (AID 1347108);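 further: series mostly up to about 46 µM; luminescence drop marks cytotoxic hits; nearly all actives have a fitted effect of over 70% in size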
Outline: as §2

[10] = qHTS of pediatric cancer cell lines to identify multiple opportunities for drug repurposing: Primary screen for SJ-GBM2 cells (AID 1347091)
Outline: as §1

[11] = qHTS of pediatric cancer cell lines to identify multiple opportunities for drug repurposing: Primary screen for SK-N-MC cells (AID 1347093); further: potency means the concentration at half of the fitted maximal effect
Outline: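 Metabolically active cells were quantified by ATP-dependent luminescence (CellTiter-Glo, 15 min at room temperature) following 48 h treatment. Cells had been plated at 500-1,000 per well and settled for 5 h beforehand.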

[12] = qHTS of pediatric cancer cell lines to identify multiple opportunities for drug repurposing: Primary screen for BT-37 cells (AID 1347094); further: potency means the concentration at half of the fitted maximal effect
Outline: as §2

[13] = qHTS of pediatric cancer cell lines to identify multiple opportunities for drug repurposing: Primary screen for Saos-2 cells (AID 1347097); further: nearly all actives have a fitted effect of over 40% in size; further: potency means the concentration at half of the fitted maximal effect
Outline: as §2

[14] = qHTS of pediatric cancer cell lines to identify multiple opportunities for drug repurposing: Primary screen for NB1643 cells (AID 1347099); further: nearly all actives have a fitted effect of over 50% in size; further: potency means the concentration at half of the fitted maximal effect
Outline: as §2

[15] = qHTS of pediatric cancer cell lines to identify multiple opportunities for drug repurposing: Primary screen for BT-12 cells (AID 1347101); further: nearly all actives have a fitted effect of over 25% in size; further: potency means the concentration at half of the fitted maximal effect
Outline: as §3

[16] = qHTS of pediatric cancer cell lines to identify multiple opportunities for drug repurposing: Primary screen for Rh18 cells (AID 1347102); further: nearly all actives have a fitted effect of over 65% in size; further: potency means the concentration at half of the fitted maximal effect
Outline: as §3

[17] = qHTS of pediatric cancer cell lines to identify multiple opportunities for drug repurposing: Primary screen for OHS-50 cells (AID 1347103); further: nearly all actives have a fitted effect of over 40% in size; further: potency means the concentration at half of the fitted maximal effect
Outline: as §3

[18] = qHTS of pediatric cancer cell lines to identify multiple opportunities for drug repurposing: Primary screen for RD cells (AID 1347104); further: nearly all actives have a fitted effect of over 55% in size; further: potency means the concentration at half of the fitted maximal effect
Outline: as §2

[19] = qHTS of pediatric cancer cell lines to identify multiple opportunities for drug repurposing: Primary screen for A673 cells (AID 1347092); further: nearly all actives have a fitted effect of over 45% in size; further: potency means the concentration at half of the fitted maximal effect
Outline: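 Luminescence from CellTiter-Glo, taken after 15 min at room temperature, served as the proxy for metabolically active cells following 48 h treatment. Both potency and efficacy were taken from curves fitted to the titration data.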

[20] = qHTS of pediatric cancer cell lines to identify multiple opportunities for drug repurposing: Confirmatory screen for A673 cells (AID 1347110);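 further: potency means the concentration at half of the fitted maximal effect; cells exposed to compound for 48 h before the viability read; nearly all actives have a fitted effect of over 65% in size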
Outline: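 qHTS titration format: primary MIPE 0.78 nM-46 µM (11 pts), NPC 0.59 nM-46 µM; confirmation 11 pts. 48 h, CTG luminescence.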

Measured: Potency

CN1CCCN(C(c2ccccc2)c2ccc(Cl)cc2)CC1 (centres undefined)
active: [4] 15.4 µM | [5] 15 µM
inactive: [1] | [2] | [3] | [6] | [7] | [8] | [9]

CO/N=C(/C(=O)N[C@@H]1C(=O)N2C(C(=O)[O-])=C(C[n+]3ccn4ncccc43)CS[C@H]12)c1nsc(N)n1
inactive: [1] | [10] | [11] | [12] | [2] | [3] | [13] | [4] | [14] | [5] | [15] | [16] | [17] | [18] | [6] | [7] | [8] | [9]

CO[C@@H]1[C@@H](OC)[C@H](C)[C@@](O)(CC(=O)O)O[C@H]1[C@H](C)[C@H]1O[C@@]2(CC[C@@](C)([C@H]3CC[C@@](C)([C@@H]4O[C@@H]([C@H]5O[C@](C)(O)[C@H](C)C[C@@H]5C)C[C@@H]4OC4C[C@H](OC)[C@@H](OC)[C@H](C)O4)O3)O2)C[C@H](O)[C@H]1C (some centres undefined)
inactive: [8]
active: [1] 3.35 µM | [19] 4.22 µM | [11] 0.188 µM | [12] 0.389 µM | [3] 8.41 µM | [13] 5.31 µM | [4] 2.44 µM | [14] 0.841 µM | [5] 1.06 µM | [15] 0.347 µM | [16] 3.76 µM | [17] 0.389 µM | [18] 4.73 µM | [20] 2.61 µM

O=C(Nc1ccc(S(=O)(=O)N2CCOCC2)cc1)c1cc(Cl)ccc1NS(=O)(=O)c1ccc(Cl)s1
inactive: [1] | [19] | [12] | [3] | [4] | [14] | [5] | [15] | [16] | [17] | [18] | [6] | [7] | [8] | [9]

c1ccc(C(O[C@H]2CCCN(CCc3ccc4c(c3)OCO4)C2)c2ccccc2)cc1
inactive: [1] | [19] | [2] | [3] | [14] | [5] | [15] | [16] | [18] | [6] | [7] | [8] | [9]

Cc1ccc(CCn2c3c(c4cc(Cl)ccc42)CN(C)CC3)cn1
inactive: [1] | [10] | [12] | [2] | [3] | [13] | [14] | [5] | [16] | [6] | [7] | [9]

CC(=O)Oc1ccc(C2(c3ccc(OC(C)=O)cc3)Oc3ccccc3NC2=O)cc1
inactive: [16] | [8]
active: [1] 13.3 µM | [19] 13.3 µM | [13] 11.9 µM | [15] 19.5 µM | [6] 4.22 µM

CC(CC1c2ccccc2CCc2ccccc21)CN(C)C (centres undefined)
inactive: [1] | [19] | [2] | [3] | [14] | [5] | [16] | [6] | [7] | [8] | [9]

CCCCC/C=C\C/C=C\CCCCCCCC(=O)NC(C)c1ccccc1 (centres undefined)
inactive: [1] | [10] | [2] | [3] | [14] | [5] | [16] | [18] | [8]
